Experimental findings from PubChem BioAssay (NCI) are described below.

Assay [1] in a line: NCI Yeast Anticancer Drug Screen. Data for the rad50 strain (AID 155).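 Further: 0% = growth of vehicle-only cultures of the same strain.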 The settings on record: S. cerevisiae rad50 strain growth inhibition; at 50.0 µM; stronger effect = higher value. The essentials: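 Compounds were tested on a yeast strain with an engineered DNA damage repair alteration; the reported value is growth inhibition normalised to vehicle treatment.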
Assay [2] is described as follows: NCI Yeast Anticancer Drug Screen. Data for the mec2-1 strain (AID 157). The note with it: S. cerevisiae mec2-1 strain, at 50.0 µM, stronger effect = higher value. The essentials: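 Test agents were screened against the mec2-1 yeast strain, with defined DNA repair or cell cycle alteration. Growth was scored as inhibition against vehicle-only controls.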
A short description of assay [3]: NCI Yeast Anticancer Drug Screen. Data for the sgs1 mgt1 strain (AID 161).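 Further: 0% = growth of cultures given vehicle only.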 The note with it: S. cerevisiae sgs1 mgt1 strain, at 50.0 µM, stronger effect = higher value. The gist of the method: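 Mutant yeast exposed to compound; growth scored against vehicle-only wells.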
Assay [4] is described as follows: NCI Yeast Anticancer Drug Screen. Data for the cln2 rad14 strain (AID 165).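 Further: 0% = growth equal to vehicle treated cultures.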 The settings on record: S. cerevisiae cln2 rad14 strain, at 50.0 µM, stronger effect = higher value. The gist of the method:
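Growth of compound-exposed yeast (cln2 rad14 genotype) measured and expressed as inhibition relative to vehicle.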

The nature of assay [5]: NCI Yeast Anticancer Drug Screen. Data for the bub3 strain (AID 167). The note with it: S. cerevisiae bub3 mutant strain, at 50.0 µM, stronger effect = higher value. The gist of the method: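 Growth of a checkpoint-deficient yeast mutant is measured after compound exposure. Values represent inhibition relative to vehicle.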
Assay [6] is described as follows: NCI Yeast Anticancer Drug Screen. Data for the mlh1 rad18 strain (AID 175). The note with it: S. cerevisiae mlh1 rad18 strain growth inhibition; at 50.0 µM; stronger effect = higher value. The essentials:
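In this whole-cell yeast screen, a strain with altered DNA damage repair is challenged with compound, and its growth is measured against matched vehicle-treated controls.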

This is part of a sample that, as a whole, favours compounds with a hit. Of some 79,000 tested, about 15% had one in any assay. Unmarked numbers belong to inactive results. Active and inactive are the calls of the source. No stated cut-off is given here; in the data, active means growth inhibition above about 70%; inactive means the rest.

Regarding `CCOC(=O)C(NC(C)=O)C(O)c1ccc(Cl)cc1Cl` (stereo not given), the growth inhibition in assay [1] was 18.4%; in assay [2], 3.4%; in assay [3], 0.05%; in assay [4], -45.9%; in assay [5] it was -9.4%; in assay [6] it was 19.7%.

For `CCCC(C)CCCC(=O)c1ccc2cc(OC)ccc2c1` (stereo not given), the growth inhibition in assay [1] is -34.2%; in assay [2] it was -16.8%; in assay [3] it was -14.5%; in assay [4], -33.3%; in assay [5] it was -2%; in assay [6] it was -29.9%.

For the molecule `c1ccc2c(c1)Oc1ccccc1S2`, the growth inhibition in assay [1] is -14.2%; in assay [2], -2.9%; in assay [3] it was -0.15%; in assay [4] it was 3.85%; in assay [5] it was 7.35%; in assay [6], -0.3%.

Consider `Cc1ccc(NC(=S)/N=C/c2c(O)[nH]c(=O)[nH]c2=O)c(C)c1`, for which the growth inhibition was -9.4% in assay [1]; -20.4% in assay [2]; -15.8% in assay [3]; -4.85% in assay [4]; -24.5% in assay [5]; 2.05% in assay [6].

In the case of `CC(C(N)=O)N1C(=O)C2C3CCC(O3)C2C1=O` (stereo not given), the growth inhibition was -7.65% in assay [1]; -6.65% in assay [2]; -16.1% in assay [3]; -44.8% in assay [4]; -1.8% in assay [5]; 3.1% in assay [6].

Take `CCC(C(N)=O)C(N)=O`: the growth inhibition in assay [1] was -20.1%; in assay [2], -27.9%; in assay [3], -34.5%; in assay [4], 15.8%; in assay [5], -1.3%; in assay [6], -6.1%.

On to `CSc1nn(C)c2cc(C)c3ccccc3[n+]12`, for which the growth inhibition was 20.4% in assay [1]; -7.8% in assay [2]; -10.2% in assay [3]; 7.25% in assay [4]; 4.6% in assay [5]; -16.4% in assay [6].

As to `CC(=O)N1CCC(=O)/C(=C/c2ccccc2)C1`, the growth inhibition in assay [1] was 4.95%; in assay [2] it was 0%; in assay [3] it was 32%; in assay [4], 15.9%; in assay [5] it was 17.6%; in assay [6] it was 44%.

As to `O=C(O)C1CC=CCC1c1c2ccc(=O)cc-2oc2cc(O)ccc12` (stereo not given), the growth inhibition in assay [1] was 48.5%; in assay [2], 27.8%; in assay [3], 15.8%; in assay [4], -5.25%; in assay [5], 32.9%; in assay [6] it was 13.6%.

On to `COC(=O)c1ccc(Cc2ccc(C(=O)OC)o2)o1`, for which the growth inhibition is -9.05% in assay [1]; 9.2% in assay [2]; -5.25% in assay [3]; -25.4% in assay [4]; -8.35% in assay [5]; -13.8% in assay [6].

Consider `Cc1ccc(Nc2c3ccccc3nc3ccccc23)cc1`, for which the growth inhibition in assay [1] is 97.9% (active); in assay [2], 88.5% (active); in assay [3], 93.8% (active); in assay [4], 91.1% (active); in assay [5], 88.2% (active); in assay [6] it was 97.1% (active).

Consider `NC(=O)c1cccc2c1OCO2`, for which the growth inhibition in assay [1] is -8.75%; in assay [2], 9.7%; in assay [3], -7.35%; in assay [4] it was -10.6%; in assay [5], -0.6%; in assay [6] it was -5.25%.

In the case of `N#CC1=C(c2ccccc2)C(=C2Nc3ccccc3N2)C2S/C(=C\c3ccccc3)C(=O)N2C1=N` (stereo not given), the growth inhibition in assay [1] is 21.2%; in assay [2], -12.3%; in assay [3] it was 10.4%; in assay [4], -31.1%; in assay [5] it was 4.45%; in assay [6] it was 26.8%.

Take `N#CSc1nc[nH]c1C(N)=O`: the growth inhibition in assay [1] was -38.2%; in assay [2] it was -12.4%; in assay [3], 3.45%; in assay [4], -16.6%; in assay [5] it was -26.3%; in assay [6], -4.4%.

Take `O=[N+]([O-])c1cccnc1Sc1ccccc1C1=NCCCN1`: the growth inhibition in assay [1] was -5.55%; in assay [2] it was -12.3%; in assay [3], -3.45%; in assay [4], 19.9%; in assay [5], -4.2%; in assay [6] it was -4.1%.

Turning to `COC(=O)C1CC(c2ccc(Cl)cc2)=NO1` (stereo not given), the growth inhibition in assay [1] was 36.4%; in assay [2], 8.25%; in assay [3] it was 8.5%; in assay [4], 5.3%; in assay [5] it was 1.5%; in assay [6], 47.1%.

`CCCCNS(=O)(=O)c1ccccc1`: the growth inhibition in assay [1] was 7.95%; in assay [2], -18.1%; in assay [3], -59.6%; in assay [4], 9.65%; in assay [5] it was 1.6%; in assay [6] it was 20.4%.

Turning to `COc1cc(/C=C/c2ccccn2)oc(=O)c1`, the growth inhibition in assay [1] is 5.2%; in assay [2] it was -6.7%; in assay [3], -2.05%; in assay [4], -14.3%; in assay [5], -12.1%; in assay [6], 7.9%.

In the case of `CC[n+]1cc([N+](=O)[O-])ccc1Cl`, the growth inhibition in assay [1] was 17.5%; in assay [2], 14.5%; in assay [3] it was 13.6%; in assay [4], 15.9%; in assay [5] it was 12.4%; in assay [6], 20.2%.

Consider `NC(=O)COc1c(Br)cc(Br)cc1Br`, for which the growth inhibition in assay [1] was -1.55%; in assay [2], 6.65%; in assay [3] it was -12.1%; in assay [4] it was -3.75%; in assay [5], -21.4%; in assay [6] it was -25.4%.
